Experimental data published in PubChem BioAssay (NCATS).
Several values for one entry are separate records, joined by “and”; a condition that tells them apart may be missing. Identical values can stand only once. Results filed as inconclusive are left out. A structure can be active in one record and inactive in another. Activity calls are given as the source filed them. Calls come from the whole dose curve; as a rule, active = well fitted curve in the direction sought with a large enough effect; inconclusive = small, poorly fitted or top-dose-only effect, or another doubt; inactive = no such curve, though single readings can be large; an effect the other way counts as inactive or inconclusive.

How the values were obtained:
[1] = qHTS assay for measurement of the activity of small molecule inhibitors on Zika virus induced Caspase-3 activity in human iPSC derived neural progenitor cells (hNPCs) (AID 1224857); conditions: hNPCs ZIKV-induced caspase-3/7, Caspase-Glo luminescence, 6 h; series mostly up to 45.7 µM; note: nearly all actives have a fitted effect of over 65% in size
Method in brief: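 hNPCs seeded 350 cells/well, cultured 16–20 h; compounds added 1 h before ZIKV (2 FFU/cell), 37 C 6 h. Caspase-Glo 3/7 luminescence after 30 min RT; % inhibition from induction scaled to uninfected (0%) and infected (100%) wells.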

[2] = qHTS assay for measurement of the activity of small molecule inhibitors on Zika virus induced Caspase-3 activity in human astrocytoma cells (AID 1224859); conditions: SNB-19 ZIKV-induced caspase-3/7, luminescence, 6 h; series mostly up to 45.7 µM
Method in brief: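 Luminescence read-out (Caspase-Glo 3/7, 30 min RT) of caspase activity in SNB-19 cells infected 6 h with ZIKV, 2 FFU/cell, after 1 h compound pretreatment; % inhibition from induction normalised to uninfected (0%) and infected (100%) wells.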

[3] = qHTS Screen of the MIPE 4.0 Collection Against Ewings Sarcoma (RDES) (AID 1259252); conditions: RD-ES Ewing sarcoma viability, CellTiter-Glo, 48 h; series mostly up to 45.8 µM; note: nearly all actives have a fitted effect of over 35% in size
Method in brief: (§1)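 Dose series incubated 48 h with cells in RPMI plus 5% FBS, glutamine and penicillin/streptomycin; cell viability then quantified via CellTiter-Glo.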

[4] = qHTS Screen of the MIPE 4.0 Collection Against Ewings Sarcoma (TC71) (AID 1259253); conditions: TC71 Ewing sarcoma viability, CellTiter-Glo, 48 h; series mostly up to 45.8 µM; note: nearly all actives have a fitted effect of over 40% in size
Method in brief: as §1

[5] = qHTS Screen of the MIPE 4.0 Collection Against Ewings Sarcoma (EW8) (AID 1259255); conditions: EW8 Ewing sarcoma viability, CellTiter-Glo, 48 h; series mostly up to 45.8 µM; note: nearly all actives have a fitted effect of over 35% in size
Method in brief: as §1

[6] = qHTS Screen of the MIPE 4.0 Collection Against Ewings Sarcoma (TC32) (AID 1259256); conditions: TC32 Ewing sarcoma viability, CellTiter-Glo, 48 h; series mostly up to 45.8 µM; note: nearly all actives have a fitted effect of over 45% in size
Method in brief: as §1

[7] = qHTS assay to identify small molecule inhibitors of chordoma cells - UCH-1 (AID 1259355); conditions: UCH-1 chordoma viability, CellTiter-Glo, 48 h, combination, with auranofin plus four topoisomerase inhibitors; series mostly up to 46.1 µM; note: nearly all actives have a fitted effect of over 55% in size
Method in brief: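 Cells (800/well) were seeded and left overnight at 37 C, 5% CO2, then treated with drugs at 15 concentrations plus a combination mix of auranofin, camptothecin, doxorubicin, rubitecan and topotecan. Viability after 48hr was read by CellTiter-Glo luminescence.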

[8] = qHTS assay to identify small molecule inhibitors of chordoma cells - UCH-2 (AID 1259356); conditions: UCH-2 chordoma viability, CellTiter-Glo ATP luminescence, 48 h; series mostly up to 46.1 µM
[9] = Identifying Small Molecule Inhibitors of Pancreatic Cancer Stem Cells (SN12C, Adherent) (AID 1259358); conditions: viability/growth inhibition; series mostly up to 46.1 µM;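 note: cell survival measured after 48 h of compound exposure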
Method in brief: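 Endpoint: ATP-based luminescence, 48 h drug exposure. Bortezomib at 9.2 uM final as full-kill control; DMSO vehicle as negative control; activity normalized between vehicle and cell-free wells.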

[10] = Identifying Small Molecule Inhibitors of Pancreatic Cancer Stem Cells (A2780, Spheroid) (AID 1259357); conditions: Potency: A2780 spheroid viability; series mostly up to 46.1 µM;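 note: compound exposure lasted 48 h before the ATP luminescence read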
Method in brief: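 Cytotoxicity read by CellTiter-Glo luminescence after 48 h compound exposure at 37C; percent activity scaled between DMSO-treated cells and cell-free wells. Spheroid formats used cells pre-formed 14 days in stem cell media on hydrogel.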

Measured: Potency
Potency is the fitted concentration of half-maximal effect.

CC(C)Cn1cnc2c(N)nc3ccccc3c21
inactive: [1] | [2] | [7] | [8]
active: [3] 16.6 µM | [4] 18.7 µM | [5] 7.43 µM | [6] 18.7 µM

Nc1nc(N)nc(-c2cc(Cl)ccc2Cl)n1
not listed: [9] | [10]
inactive: all other assays above

CCc1c2c(nc3ccc(OC(=O)N4CCC(N5CCCCC5)CC4)cc13)-c1cc3c(c(=O)n1C2)COC(=O)[C@]3(O)CC
active: [3] 0.332 µM | [4] 0.332 µM | [5] 0.469 µM
not listed: [9] | [10]
inactive: all other assays above

Cn1c(=O)c2c(ncn2CC(O)CO)n(C)c1=O (stereo not drawn)
not listed: [9] | [10]
inactive: all other assays above

Cc1cccc(Nc2ccncc2S(=O)(=O)NC(=O)NC(C)C)c1
inactive and 18.7 µM (active): [1]
not listed: [9] | [10]
inactive: all other assays above

CC(C)(C#N)c1cc(Cn2cncn2)cc(C(C)(C)C#N)c1
not listed: [9] | [10]
inactive: all other assays above

C[C@@H](CN1CC(=O)NC(=O)C1)N1CC(=O)NC(=O)C1
active: [5] 18.7 µM
not listed: [9] | [10]
inactive: all other assays above

CN1CCN(c2c(F)cc3c(=O)c(C(=O)O)cn(CCF)c3c2F)CC1
not listed: [9] | [10]
inactive: all other assays above

CC[C@H](NC(C)C)[C@H](O)c1ccc(O)c2[nH]c(=O)ccc12
not listed: [9] | [10]
inactive: all other assays above

CC(C)(Sc1cc(C(C)(C)C)c(O)c(C(C)(C)C)c1)Sc1cc(C(C)(C)C)c(O)c(C(C)(C)C)c1
active: [3] 2.96 µM | [4] 20.9 µM | [6] 9.35 µM
not listed: [9] | [10]
inactive: all other assays above

COC(c1ccccc1)(c1ccccc1)[C@H](Oc1nc(C)cc(C)n1)C(=O)O
not listed: [9] | [10]
inactive: all other assays above

O=C(N[C@H](CO)[C@H](O)c1ccc([N+](=O)[O-])cc1)C(Cl)Cl
not listed: [9] | [10]
inactive: all other assays above

CCCN[C@H]1CCc2nc(N)sc2C1
not listed: [9] | [10]
inactive: all other assays above

CC(C)OC(=O)C(C(=O)OC(C)C)=C1SC=CS1
not listed: [9] | [10]
inactive: all other assays above

CC(C)C1CCC(C(=O)N[C@H](Cc2ccccc2)C(=O)O)CC1 (stereo partly drawn)
not listed: [9] | [10]
inactive: all other assays above

COc1ncnc(NS(=O)(=O)c2ccc(N)cc2)c1OC
not listed: [9] | [10]
inactive: all other assays above

O=P(O)(O)C(O)(Cc1cccnc1)P(=O)(O)O
not listed: [9] | [10]
inactive: all other assays above

CN(C)c1ccc(C(=C2C=CC(=[N+](C)C)C=C2)c2ccc(N(C)C)cc2)cc1
active: [3] 0.372 µM | [4] 0.296 µM | [5] 0.418 µM | [7] 22.4 µM | [8] 7.3 µM
inactive: [1] | [2] | [6]

O=C(O)c1cn(C2CC2)c2cc(N3CCNCC3)c(F)cc2c1=O
not listed: [9] | [10]
inactive: all other assays above

CC(C)(C)C(=O)OCOP(=O)(COCCn1cnc2c(N)ncnc21)OCOC(=O)C(C)(C)C
active: [3] 0.372 µM | [4] 0.833 µM | [5] 0.209 µM
not listed: [9] | [10]
inactive: all other assays above

COc1ccc2cc3[n+](cc2c1OC)CCc1cc2c(cc1-3)OCO2
inactive: [1] | [2] | [7] | [8]
active: [3] 8.33 µM | [4] 5.9 µM | [5] 11.8 µM | [6] 7.43 µM

CCN(C)C(=O)Oc1cccc([C@H](C)N(C)C)c1
not listed: [9] | [10]
inactive: all other assays above

CN1CCN(c2c(F)cc3c(=O)c(C(=O)O)cn4c3c2OCN4C)CC1
not listed: [9] | [10]
inactive: all other assays above

NS(=O)(=O)c1cc2c(cc1Cl)NC(C(Cl)Cl)NS2(=O)=O (stereo not drawn)
not listed: [9] | [10]
inactive: all other assays above

CC(C)(C)NC(=O)[C@H]1CC[C@H]2[C@@H]3CC[C@H]4NC(=O)C=C[C@]4(C)[C@H]3CC[C@]12C
active: [3] 1.05 µM | [4] 1.32 µM | [5] 5.9 µM | [6] 3.72 µM
inactive: [1] | [2] | [7] | [8]

COC(=O)Nc1nc2ccc(Sc3ccccc3)cc2[nH]1
active: [3] 1.66 µM | [4] 1.66 µM | [5] 1.32 µM | [6] 1.18 µM
inactive: [1] | [2] | [8]

Nc1ccc(S(=O)(=O)Nc2ccccn2)cc1
not listed: [7] | [9] | [10]
inactive: all other assays above

O=C(NCC1CN(c2ccc(N3CCOCC3=O)cc2)C(=O)O1)c1ccc(Cl)s1 (stereo not drawn)
inactive: [1] | [2] | [3] | [4] | [6]

CC(C(=O)O)c1ccc2c(c1)CC(=O)c1ccccc1S2 (stereo not drawn)
inactive: [1] | [2] | [3] | [4] | [6]

COc1ccc(C(=O)CC(=O)c2ccc(C(C)(C)C)cc2)cc1
inactive: [1] | [2] | [8]
active: [3] 1.05 µM | [4] 1.66 µM | [5] 2.09 µM | [6] 1.66 µM

CO[C@@]12[C@H](COC(N)=O)C3=C(C(=O)C(C)=C(N)C3=O)N1C[C@@H]1N[C@@H]12
inactive: [1] | [2] | [8]
active: [3] 0.0332 µM | [4] 0.0418 µM | [5] 0.0662 µM | [6] 0.0037 µM | [7] 17.8 µM

COc1cc([C@@H]2c3cc4c(cc3[C@H](O)[C@H]3COC(=O)[C@H]23)OCO4)cc(OC)c1OC
active: [7] 0.0079 µM | [9] 0.0187 µM
not listed: [6] | [10]
inactive: all other assays above

CNS(=O)(=O)CCc1ccc2[nH]cc(C3CCN(C)CC3)c2c1
active: [3] 0.372 µM | [4] 0.235 µM | [6] 1.48 µM
inactive: [1] | [2]

CC(=O)Oc1ccccc1C(=O)Nc1ncc([N+](=O)[O-])s1
active: [1] 1.91 µM | [3] 21.5 µM | [4] 19.1 µM | [5] 21.5 µM | [6] 21.5 µM
1.71 µM (active) and inactive: [2]
inactive: [8]

Cn1nnc2c(C(N)=O)ncn2c1=O
not listed: [7] | [9] | [10]
inactive: all other assays above

Nc1nc(=S)c2[nH]cnc2[nH]1
active: [3] 0.935 µM | [4] 0.935 µM | [6] 0.526 µM
inactive: [1] | [2]

CC(C)NCC(O)c1ccc(NS(C)(=O)=O)cc1 (stereo not drawn)
active: [3] 5.9 µM | [4] 16.6 µM | [5] 16.6 µM
inactive: [1] | [2] | [7] | [8]

CNC(=O)c1cc(Oc2ccc(NC(=O)Nc3ccc(Cl)c(C(F)(F)F)c3)cc2)ccn1
inactive: [1] | [2]
active: [3] 1.18 µM | [4] 2.35 µM | [5] 18.7 µM | [10] 20.9 µM | [9] 20.9 µM

NC1(c2ccc(-c3nc4ccn5c(=O)[nH]nc5c4cc3-c3ccccc3)cc2)CCC1
active: [3] 23.5 µM | [4] 20.9 µM | [5] 4.69 µM | [6] 13.2 µM | [9] 26.4 µM
inactive: [1] | [2]

CCN[C@H]1C[C@H](C)S(=O)(=O)c2sc(S(N)(=O)=O)cc21
not listed: [9] | [10]
inactive: all other assays above

COc1ccc2c(c1)c(CC(=O)OCC(=O)O)c(C)n2C(=O)c1ccc(Cl)cc1
inactive: [1] | [2] | [3] | [4] | [6]

COc1cc2ncnc(Nc3cccc(Cl)c3)c2cc1OC
inactive: [1] | [2]
active: [3] 0.118 µM | [4] 4.18 µM | [6] 16.6 µM

CC(=O)[C@H]1CC[C@H]2[C@@H]3CC=C4C[C@@H](O)CC[C@]4(C)[C@H]3CC[C@]12C
not listed: [7] | [9] | [10]
inactive: all other assays above

CCCc1nc(C)c2c(=O)[nH]c(-c3cc(S(=O)(=O)N4CCN(CC)CC4)ccc3OCC)nn12
inactive: [1] | [2] | [7] | [8]
active: [3] 7.43 µM | [4] 8.33 µM | [5] 3.72 µM | [6] 9.35 µM

Nc1nc(N)c2nc(CNc3ccc(C(=O)NC(CCC(=O)O)C(=O)O)cc3)cnc2n1 (stereo not drawn)
inactive: [1] | [2] | [7]
active: [3] 0.0166 µM | [4] 0.0132 µM | [6] 0.0332 µM

CC1=C(C(=O)O)N2C(=O)[C@@H](NC(=O)C(N)c3ccccc3)[C@H]2SC1 (stereo partly drawn)
inactive: [1] | [2] | [3] | [4] | [6]

O=C(O)C1CCCN(CCC=C(c2ccccc2)c2ccccc2)C1 (stereo not drawn)
inactive: [1] | [2]
active: [3] 11.8 µM | [4] 9.35 µM | [6] 9.35 µM

CCN(CC)CCn1c(=O)c(Cc2ccc(OC)cc2)nc2ccccc21
not listed: [7] | [8] | [10]
inactive: all other assays above

CCCCc1oc2ccc(NS(C)(=O)=O)cc2c1C(=O)c1ccc(OCCCN(CCCC)CCCC)cc1
active: [3] 23.5 µM | [4] 20.9 µM | [6] 20.9 µM
inactive: [1] | [2]
